Test results as given in PubChem BioAssay (NCATS).
Results filed as inconclusive are left out. The source made the active and inactive calls. Unless noted, calls come from the whole dose curve; as a rule, active = well fitted curve in either direction with a large enough effect (not every such curve was filed as active); inconclusive = small, poorly fitted or top-dose-only effect, or another doubt; inactive = flat fitted curve, though single readings scatter.

How the values were obtained:
[1] = biological target: Lysosomal acid glucosylceramidase (Homo sapiens) (UniProt P04062); experiment: Glucocerebrosidase-p2 (AID 348; in the data active = potency below about 10 µM; note: potency is the fitted concentration of half-maximal effect); details: purified GBA, blue fluorogenic substrate, 40 min
Method in brief: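 Normal human glucocerebrosidase (0.2 nM) with blue fluorogenic substrate (80 uM final) in citrate/phosphate pH 5.9 with 10mM sodium taurocholate, 0.01% tween-20; 40 min RT, NaOH/glycine stop; fluorescence Ex 365/Em 440; AC50 from a titration from 0.6 nM upwards.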

[2] = AP1 Signaling Pathway (AID 357); details: ME-180 AP-1-bla reporter, EGF-induced, beta-lactamase ratio, 5 h; at 7.69 µM (top of the series) unless noted;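 note: ME-180 reporter cells stimulated with EGF at its EC50 level; % is set by controls: 0 for no effect and ±100 for the full control effect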
Method in brief: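 Cells are seeded overnight, exposed to compound titrations and an EC50 level of EGF for 5 hours at 37 °C, then loaded with CCF4 dye for 2.5 hours. Beta-lactamase activity under the AP-1 element is read as a blue/green ratio.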

[3] = NFAT Signaling Pathway (AID 444); details: Jurkat NFAT-bla M1, carbachol, beta-lactamase ratio, 5 h; at 7.69 µM (top of the series) unless noted;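 note: carbachol stimulus at about its EC50 of 1 µM final; % is set by controls: 0 for no effect and ±100 for the full control effect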
Method in brief: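 Read-out: CCF4 FRET ratio (460 nm/530 nm) after 1 h RT dye loading, used for %activity and AC50 from titration series. Cells: Jurkat NFAT-β-lactamase/M1 line, treated with compound plus 1 uM carbachol for 5 h, 37 °C.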

[4] = Stat Signaling Pathway (AID 446); details: ME-180 (cervical carcinoma) SIE beta-lactamase reporter, IL-6 stimulated, 5 h; at 7.69 µM (top of the series) unless noted;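 note: ME-180 cervical cancer cells given 40 pM IL-6 alongside compound; SIE-controlled beta-lactamase reporter measured as 460/530 nm FRET emission ratio; % is set by controls: 0 for no effect and ±100 for the full control effect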
Method in brief: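 FRET read-out (405 nm excitation, 460/530 nm emission) of a beta-lactamase reporter under a STAT-inducible element in ME-180 cervical carcinoma cells. Cells with compound receive 40 pM IL-6 for 5 h. Values are normalised to AC90 stimulation and AC90 JAK-inhibitor controls.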

[5] = biological target: Glucocorticoid receptor (Homo sapiens) (UniProt P04150); experiment: GR-GFP Redistribution (AID 450;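 active = compounds whose dose series gives a full or clear partial fitted curve of increased nuclear translocation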; note: potency is the fitted concentration of half-maximal effect); details: U2OS GR-GFP nuclear translocation, laser cytometry, 2 h
[6] = biological target: Glucocorticoid receptor (Homo sapiens) (UniProt P04150); experiment: GR-EFC Redistribution (AID 451; calls by dose curve; note: potency is the fitted concentration of half-maximal effect); details: CHO-K1 GR-EFC translocation, beta-gal luminescence, 2 h
Method in brief: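 Translocation of GR-ED fusion to nuclear EA restores b-gal, read by luminescence after 1 h room-temperature detection. Engineered CHO-K1 biosensor cells, 1,000/well, exposed 2 h at 37 C to titrations up to 46 uM final.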

[7] = biological target: Mitogen-activated protein kinase 10 (Mus musculus) (UniProt Q61831); experiment: JNK3 AlphaScreen Assay (AID 530); details: JNK3 lysate, c-Jun phosphorylation; series mostly up to 11.4 µM;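 note: kinase came from lysate of stimulated human HepG2 cells; signal reports phosphorylation of biotinylated GST-cJun 1-79 at Ser73 with 10 µM ATP; % is set by controls: 0 for no effect and ±100 for the full control effect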
Method in brief: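 Kinase buffer: 20 mM Tris-HCl pH 7.6, 10 mM MgCl2, 1 mM DTT, 0.1 mM Na3VO4, 0.01% Tween-20; ATP 10 uM. Substrate biotin-GST-cJun(1-79), enzyme from activated HepG2 lysates. Detection by Ser73 phospho-antibody AlphaScreen.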

[8] = biological target: 3',5'-cyclic-AMP phosphodiesterase 4B (Homo sapiens) (UniProt Q07343); experiment: qHTS Assay for Inhibitors of PDE-IV (AID 607; active = well fitted activation curve with a large enough effect in the main read-out, with a control signal flat, not every such curve was filed as active; note: % of control where 0% means no effect); details: HEK293 ACTOne CNG channel cells, membrane potential fluorescence; series mostly up to 22.9 µM
Method in brief: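 Cell-based read-out of cAMP via a modified cyclic nucleotide-gated channel and membrane potential dye (535/590 nm) in HEK293 cells expressing PDE4 endogenously. Compounds tested up to 22.9 uM final; 100 uM RO 20-1724 reference.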

Chain of Lysosomal acid glucosylceramidase (Homo sapiens) (P04062 whole entry, looked up): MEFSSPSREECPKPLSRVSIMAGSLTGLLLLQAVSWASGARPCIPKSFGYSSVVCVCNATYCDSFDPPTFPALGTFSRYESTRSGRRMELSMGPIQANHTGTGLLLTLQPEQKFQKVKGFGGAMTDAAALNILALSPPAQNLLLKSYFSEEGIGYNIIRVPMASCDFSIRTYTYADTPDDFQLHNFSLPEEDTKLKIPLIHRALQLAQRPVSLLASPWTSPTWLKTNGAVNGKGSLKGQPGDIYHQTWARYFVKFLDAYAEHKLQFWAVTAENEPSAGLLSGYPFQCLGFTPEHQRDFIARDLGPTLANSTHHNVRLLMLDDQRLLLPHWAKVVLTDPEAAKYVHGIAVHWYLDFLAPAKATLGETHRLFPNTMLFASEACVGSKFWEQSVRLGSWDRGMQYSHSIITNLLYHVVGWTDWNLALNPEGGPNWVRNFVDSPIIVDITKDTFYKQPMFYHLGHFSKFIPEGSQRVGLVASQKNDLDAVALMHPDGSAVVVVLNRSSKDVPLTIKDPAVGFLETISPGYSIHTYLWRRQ
Chain of Glucocorticoid receptor (Homo sapiens) (P04150 whole entry, looked up, the tested form may be a part): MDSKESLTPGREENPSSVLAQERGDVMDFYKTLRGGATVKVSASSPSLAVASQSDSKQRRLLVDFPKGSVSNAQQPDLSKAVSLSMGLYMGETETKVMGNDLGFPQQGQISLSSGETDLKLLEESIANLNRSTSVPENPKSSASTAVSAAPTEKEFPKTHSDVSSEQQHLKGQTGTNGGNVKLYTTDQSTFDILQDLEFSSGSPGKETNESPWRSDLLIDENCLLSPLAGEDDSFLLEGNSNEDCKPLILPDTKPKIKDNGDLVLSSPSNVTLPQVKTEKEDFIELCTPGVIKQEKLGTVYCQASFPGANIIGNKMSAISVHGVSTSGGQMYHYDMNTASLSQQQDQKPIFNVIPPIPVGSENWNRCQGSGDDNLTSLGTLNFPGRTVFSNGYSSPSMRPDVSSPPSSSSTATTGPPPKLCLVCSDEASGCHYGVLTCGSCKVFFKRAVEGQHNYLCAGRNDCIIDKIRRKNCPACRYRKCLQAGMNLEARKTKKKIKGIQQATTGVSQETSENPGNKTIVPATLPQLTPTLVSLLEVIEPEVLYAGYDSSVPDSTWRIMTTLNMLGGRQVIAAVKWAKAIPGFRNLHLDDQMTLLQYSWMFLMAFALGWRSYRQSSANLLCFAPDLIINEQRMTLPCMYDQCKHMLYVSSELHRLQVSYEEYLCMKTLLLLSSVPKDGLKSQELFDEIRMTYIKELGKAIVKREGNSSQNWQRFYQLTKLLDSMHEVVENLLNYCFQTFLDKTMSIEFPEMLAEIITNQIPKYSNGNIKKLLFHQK
Chain of 3',5'-cyclic-AMP phosphodiesterase 4B (Homo sapiens) (Q07343 whole entry, looked up): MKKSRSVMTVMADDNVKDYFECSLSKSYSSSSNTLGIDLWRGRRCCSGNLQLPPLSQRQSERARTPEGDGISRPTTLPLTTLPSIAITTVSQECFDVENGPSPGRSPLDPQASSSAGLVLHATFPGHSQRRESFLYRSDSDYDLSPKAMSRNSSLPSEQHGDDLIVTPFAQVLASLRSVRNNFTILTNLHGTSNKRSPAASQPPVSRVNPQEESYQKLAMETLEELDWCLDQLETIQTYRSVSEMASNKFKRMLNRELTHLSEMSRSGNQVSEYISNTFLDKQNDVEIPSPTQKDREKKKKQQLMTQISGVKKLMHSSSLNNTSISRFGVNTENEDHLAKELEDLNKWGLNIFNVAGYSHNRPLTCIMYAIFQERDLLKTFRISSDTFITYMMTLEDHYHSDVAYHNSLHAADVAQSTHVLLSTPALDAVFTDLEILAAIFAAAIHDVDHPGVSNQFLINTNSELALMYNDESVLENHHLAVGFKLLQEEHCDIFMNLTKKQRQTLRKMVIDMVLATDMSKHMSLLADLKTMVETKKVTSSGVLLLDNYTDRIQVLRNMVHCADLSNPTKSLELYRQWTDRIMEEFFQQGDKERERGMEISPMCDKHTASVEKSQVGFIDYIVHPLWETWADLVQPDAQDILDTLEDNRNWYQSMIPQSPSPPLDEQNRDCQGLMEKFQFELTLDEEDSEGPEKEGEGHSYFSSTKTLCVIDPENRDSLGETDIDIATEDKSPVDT

NC(N)=N[C@H](CC(=O)O)c1ccccc1
inactive: Potency [1] > 11.4 µM | activity change, negative = inhibition [2] 5.91% | activity change, negative = inhibition [3] 1.32% | activity, negative = inhibition [4] 3.35% | Potency [5] > 46 µM | Potency [6] > 9.22 µM | Potency [7] | Potency [8]

Cc1cc2c(SCc3ccccc3Cl)nc(N)nc2nc1C
inactive: Potency [1] > 11.4 µM | activity change, negative = inhibition [2] -22.2% | activity change, negative = inhibition [3] 15% | activity, negative = inhibition [4] -10.5% | Potency [5] > 46 µM | Potency [6] > 9.22 µM | Potency [7] | Potency [8]

c1ccc(CN2COc3c(ccc4c5c(ccc34)CN(Cc3ccccc3)CO5)C2)cc1
inactive: Potency [1] > 11.4 µM | activity change, negative = inhibition [2] -0.336% | activity change, negative = inhibition [3] 7.9% | activity, negative = inhibition [4] 8.56% | Potency [5] > 46 µM | Potency [6] > 9.22 µM | Potency [7] | Potency [8]

COc1ccc(-c2nc3cnc(Oc4ccccc4)nc3n(C3CC3)c2=O)cc1
inactive: Potency [1] > 11.4 µM | activity change, negative = inhibition [2] -23.1% | activity change, negative = inhibition [3] 15.1% | activity, negative = inhibition [4] 4.9% | Potency [5] > 9.22 µM | Potency [6] > 46 µM | Potency [7] | Potency [8]

Cn1c(=S)c2[nH]c(SCCN3C(=O)c4ccccc4C3=O)nc2n(C)c1=O
inactive: Potency [1] > 11.4 µM | activity change, negative = inhibition [2] 0.578% | activity change, negative = inhibition [3] -4.22% | activity, negative = inhibition [4] 2.07% | Potency [5] > 46 µM | Potency [6] > 9.22 µM | Potency [7] | Potency [8]

CCOC(=O)c1c(O)[nH]c(=O)c(CC)c1C
inactive: Potency [1] > 11.4 µM | activity change, negative = inhibition [2] -5.14% | activity change, negative = inhibition [3] -3.29% | activity, negative = inhibition [4] 13.4% | Potency [5] > 46 µM | Potency [6] > 9.22 µM | Potency [7] | Potency [8]

C[N+]1(CCN=C=NC2CCCCC2)CCOCC1
inactive: Potency [1] > 11.4 µM | activity change, negative = inhibition [2] 9.01% | activity change, negative = inhibition [3] -4.19% | activity, negative = inhibition [4] -0.107% | Potency [5] > 46 µM | Potency [6] > 9.22 µM | Potency [7] | Potency [8]

O=S(=O)(O)n1ccnc1 (tested in a mixture with another compound)
inactive: Potency [1] > 11.4 µM | activity change, negative = inhibition [2] -2.09% | activity change, negative = inhibition [3] 6.55% | activity, negative = inhibition [4] 0.01% | Potency [5] > 46 µM | Potency [6] > 9.22 µM | Potency [7] | Potency [8]

CN(C)CCN1C(=O)CC[C@]2(C)C1=CC[C@@H]1[C@@H]2CC[C@]2(C)[C@H]1CC[C@]2(C)O
inactive: Potency [1] > 11.4 µM | activity change, negative = inhibition [2] 3.79% | activity change, negative = inhibition [3] -6.05% | activity, negative = inhibition [4] 6.79% | Potency [5] > 46 µM | Potency [6] > 9.22 µM | Potency [7] | Potency [8]

CC(C)[C@H](N=Cc1ccccc1O)C(=O)O
inactive: Potency [1] > 11.4 µM | activity change, negative = inhibition [2] -4.87% | activity change, negative = inhibition [3] 4.44% | activity, negative = inhibition [4] -0.012% | Potency [5] > 46 µM | Potency [6] > 9.22 µM | Potency [7] | Potency [8]

OCCSCc1cc(Cl)cc(Cl)c1O
inactive: Potency [1] > 11.4 µM | activity change, negative = inhibition [2] -3.03% | activity change, negative = inhibition [3] 14.2% | activity, negative = inhibition [4] 17.5% | Potency [5] > 46 µM | Potency [6] > 9.22 µM | Potency [7] | Potency [8]

CN(CCC(=O)O)S(=O)(=O)c1ccccc1
inactive: Potency [1] > 11.4 µM | activity change, negative = inhibition [2] -0.615% | activity change, negative = inhibition [3] 15.6% | activity, negative = inhibition [4] 11.1% | Potency [5] > 46 µM | Potency [6] > 9.22 µM | Potency [7] | Potency [8]

O=C(O)c1ccccc1-c1ccccc1C(=O)c1ccccc1
inactive: Potency [1] > 11.4 µM | activity change, negative = inhibition [2] 6.33% | activity change, negative = inhibition [3] 5.49% | activity, negative = inhibition [4] 2.8% | Potency [5] > 46 µM | Potency [6] > 9.22 µM | Potency [7] | Potency [8]

COc1ccc(Cc2ccc3[nH]c(=O)cc(C)c3c2)cc1S(=O)(=O)O
inactive: Potency [1] > 11.4 µM | activity change, negative = inhibition [2] 7.37% | activity change, negative = inhibition [3] 8.36% | activity, negative = inhibition [4] 5.41% | Potency [5] > 46 µM | Potency [6] > 9.22 µM | Potency [7] | Potency [8]

COc1ccc(Oc2ncc3nc(-c4ccc(Cl)cc4)c(=O)n(CCC#N)c3n2)cc1
inactive: Potency [1] > 11.4 µM | activity change, negative = inhibition [2] -25.6% | activity change, negative = inhibition [3] 0.455% | activity, negative = inhibition [4] -7.87% | Potency [5] > 46 µM | Potency [6] > 46 µM | Potency [7] | Potency [8]

C[N+]1(C)CCO[C@](O)(c2ccccc2)C1
inactive: Potency [1] > 11.4 µM | activity change, negative = inhibition [2] 7.17% | activity change, negative = inhibition [3] -3.28% | activity, negative = inhibition [4] 6.89% | Potency [5] > 46 µM | Potency [6] > 9.22 µM | Potency [7] | Potency [8]

O=C(C[C@@H](C(=O)O)N1CCOCC1)c1ccccc1
inactive: Potency [1] > 11.4 µM | activity change, negative = inhibition [2] 8.49% | activity change, negative = inhibition [3] -28.5% | activity, negative = inhibition [4] -2.89% | Potency [5] > 46 µM | Potency [6] > 9.22 µM | Potency [7] | Potency [8]
